Measurements: the supplement of paper PMC8728848
This excerpt belongs to a sample that is enriched for the strongest signals.

Tests used:
Assay in all cases: glycan array binding signal (z-score within array); higher = stronger binding
Settings in all cases: glycan notation: IUPAC condensed, linker removed
[1] = target: Fuc(a1-2)Gal(b1-3)GlcNAc(b1-2)Man(a1-3)[Fuc(a1-2)Gal(b1-3)GlcNAc(b1-2)Man(a1-6)]Man(b1-4)GlcNAc(b1-4)GlcNAc
Summary of the method: (§1)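 Glycan array data were curated from 3228 arrays in the Consortium for Functional Glycomics database and kept only where the protein sequence was available. Glycan names were converted to IUPAC-condensed notation, and columns mapping to the same glycan were averaged. The binding signal is a within-array Z-score, averaged across arrays of the same protein sequence at different concentrations or buffers and across linkers. Negative Z-scores can be read as non-binding.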

[2] = target: Fuc(a1-2)Gal(b1-4)[Fuc(a1-3)]GlcNAc(b1-3)[Neu5Ac(a2-6)Gal(b1-4)GlcNAc(b1-6)]Gal(b1-4)Glc
Summary of the method: as §1

[3] = target: Fuc(a1-2)Gal6S(b1-4)Glc6S
Summary of the method: as §1

[4] = target: Fuc(a1-2)[Gal(a1-3)]Gal(b1-3)GlcNAc(b1-2)Man(a1-3)[Fuc(a1-2)[Gal(a1-3)]Gal(b1-3)GlcNAc(b1-2)Man(a1-6)]Man(b1-4)GlcNAc(b1-4)GlcNAc
Summary of the method: as §1

[5] = target: Fuc(a1-2)[GalNAc(a1-3)]Gal(b1-3)GlcNAc(b1-3)GalNAc
Summary of the method: as §1

[6] = target: Fuc(a1-2)[GalNAc(a1-3)]Gal(b1-4)GlcNAc(b1-2)Man(a1-3)[Fuc(a1-2)[GalNAc(a1-3)]Gal(b1-4)GlcNAc(b1-2)Man(a1-6)]Man(b1-4)GlcNAc(b1-4)[Fuc(a1-6)]GlcNAc
Summary of the method: as §1

[7] = target: Fuc(a1-4)GlcNAc
Summary of the method: as §1

[8] = target: Gal(a1-3)Gal(b1-3)GlcNAc(b1-2)Man(a1-3)[Gal(a1-3)Gal(b1-3)GlcNAc(b1-2)Man(a1-6)]Man(b1-4)GlcNAc(b1-4)GlcNAc
Summary of the method: as §1

[9] = target: Gal(a1-3)[Gal(a1-4)]Gal(b1-4)GlcNAc
Summary of the method: as §1

[10] = target: Gal(b1-3)GalNAc(a1-3)[Fuc(a1-2)]Gal(b1-4)Glc
Summary of the method: as §1

[11] = target: Gal(b1-3)GalNAc(b1-4)[Neu5Ac(a2-3)]Gal(b1-4)Glc
Summary of the method: as §1

[12] = target: Gal(b1-3)GlcNAc(b1-3)Gal(b1-4)[Fuc(a1-3)]GlcNAc(b1-6)[Gal(b1-3)GlcNAc(b1-3)]Gal(b1-4)Glc
Summary of the method: as §1

[13] = target: Gal(b1-4)GalNAc(a1-3)[Fuc(a1-2)]Gal(b1-4)GlcNAc
Summary of the method: as §1

[14] = target: Gal(b1-4)GlcNAc(b1-2)[Gal(b1-4)GlcNAc(b1-6)]Man(a1-6)[Gal(b1-4)GlcNAc(b1-2)Man(a1-3)]Man(b1-4)GlcNAc(b1-4)GlcNAc
Summary of the method: as §1

[15] = target: Gal(b1-4)GlcNAc(b1-2)[Gal(b1-4)GlcNAc(b1-6)]Man(a1-6)[GlcNAc(b1-4)][Gal(b1-4)GlcNAc(b1-2)[Gal(b1-4)GlcNAc(b1-4)]Man(a1-3)]Man(b1-4)GlcNAc(b1-4)[Fuc(a1-6)]GlcNAc
Summary of the method: as §1

[16] = target: Gal(b1-4)GlcNAc(b1-3)Gal(b1-3)GalNAc
Summary of the method: as §1

[17] = target: Gal(b1-4)GlcNAc(b1-3)Gal(b1-4)GlcNAc(b1-3)Gal(b1-4)GlcNAc(b1-3)Gal(b1-4)GlcNAc(b1-2)[Gal(b1-4)GlcNAc(b1-3)Gal(b1-4)GlcNAc(b1-3)Gal(b1-4)GlcNAc(b1-3)Gal(b1-4)GlcNAc(b1-6)]Man(a1-6)[Gal(b1-4)GlcNAc(b1-3)Gal(b1-4)GlcNAc(b1-3)Gal(b1-4)GlcNAc(b1-3)Gal(b1-4)GlcNAc(b1-2)Man(a1-3)]Man(b1-4)GlcNAc(b1-4)[Fuc(a1-6)]GlcNAc
Summary of the method: as §1

[18] = target: Gal(b1-4)GlcNAc(b1-3)Gal(b1-4)GlcNAc(b1-3)GalNAc
Summary of the method: as §1

[19] = target: Gal3S(b1-4)Glc
Summary of the method: as §1

[20] = target: Gal3S(b1-4)[Fuc(a1-3)]Glc6S
Summary of the method: as §1

[21] = target: Gal3S6S(b1-4)GlcNAc6S
Summary of the method: as §1

[22] = target: Gal4S6S(b1-4)GlcNAc
Summary of the method: as §1

[23] = target: Gal6P(b1-4)GlcNAc
Summary of the method: as §1

[24] = target: Gal6S(b1-3)GlcNAc
Summary of the method: as §1

[25] = target: GalNAc(b1-3)Gal(a1-4)Gal(b1-4)GlcNAc
Summary of the method: as §1

[26] = target: GalNAc(b1-4)GlcNAc
Summary of the method: as §1

[27] = target: GalNAc(b1-4)GlcNAc(b1-2)Man(a1-3)[GalNAc(b1-4)GlcNAc(b1-2)Man(a1-6)]Man(b1-4)GlcNAc(b1-4)GlcNAc
Summary of the method: as §1

[28] = target: GalNAc3S(b1-4)GlcNAc
Summary of the method: as §1

[29] = target: Glc(a1-6)Glc(a1-6)Glc(a1-6)Glc
Summary of the method: as §1

[30] = target: GlcNAc(a1-4)Gal(b1-4)GlcNAc(b1-3)Gal(b1-4)Glc
Summary of the method: as §1

[31] = target: GlcNAc(a1-4)Gal(b1-4)GlcNAc(b1-3)Gal(b1-4)[Fuc(a1-3)]GlcNAc(b1-3)Gal(b1-4)[Fuc(a1-3)]GlcNAc
Summary of the method: as §1

[32] = target: GlcNAc(b1-2)Man(a1-3)[GlcNAc(b1-2)Man(a1-6)]Man(b1-4)GlcNAc(b1-4)[Fuc(a1-6)]GlcNAc
Summary of the method: as §1

[33] = target: GlcNAc(b1-3)Gal(b1-4)GlcNAc(b1-2)Man(a1-3)[GlcNAc(b1-3)Gal(b1-4)GlcNAc(b1-2)Man(a1-6)]Man(b1-4)GlcNAc(b1-4)[Fuc(a1-6)]GlcNAc
Summary of the method: as §1

[34] = target: GlcNAc(b1-3)Gal(b1-4)GlcNAc(b1-6)[Gal(b1-3)]GalNAc
Summary of the method: as §1

[35] = target: GlcNAc(b1-6)GalNAc
Summary of the method: as §1

[36] = target: Man(a1-2)Man(a1-3)[Man(a1-2)Man(a1-6)]Man
Summary of the method: as §1

[37] = target: Man(a1-2)Man(a1-3)[Man(a1-2)Man(a1-6)]Man(a1-6)[Man(a1-2)Man(a1-2)Man(a1-3)]Man
Summary of the method: as §1

[38] = target: Man(a1-2)Man(a1-6)[Man(a1-3)]Man(a1-6)[Man(a1-2)Man(a1-2)Man(a1-3)]Man
Summary of the method: as §1

[39] = target: Man(a1-3)[Man(a1-6)]Man(a1-6)[Man(a1-3)]Man
Summary of the method: as §1

[40] = target: Man(a1-6)Man
Summary of the method: as §1

[41] = target: Neu5Ac(a2-3)Gal(b1-3)GalNAc
Summary of the method: as §1

[42] = target: Neu5Ac(a2-3)Gal(b1-4)GlcNAc
Summary of the method: as §1

[43] = target: Neu5Ac(a2-3)Gal(b1-4)GlcNAc(b1-3)Gal(b1-3)GlcNAc
Summary of the method: as §1

[44] = target: Neu5Ac(a2-3)Gal(b1-4)GlcNAc(b1-6)[Gal(b1-3)]GalNAc
Summary of the method: as §1

[45] = target: Neu5Ac(a2-3)Gal(b1-4)[Fuc(a1-3)]GlcNAc(b1-3)GalNAc
Summary of the method: as §1

[46] = target: Neu5Ac(a2-3)GalNAc
Summary of the method: as §1

[47] = target: Neu5Ac(a2-6)Gal(b1-4)GlcNAc(b1-2)Man(a1-3)[GlcNAc(b1-2)Man(a1-6)]Man(b1-4)GlcNAc(b1-4)GlcNAc
Summary of the method: as §1

[48] = target: Neu5Ac(a2-8)Neu5Ac(a2-8)Neu5Ac(a2-3)[Gal(b1-3)GalNAc(b1-4)]Gal(b1-4)Glc
Summary of the method: as §1

[49] = target: Neu5Gc(a2-8)Neu5Gc(a2-3)Gal(b1-4)GlcNAc
Summary of the method: as §1

B1: GS13455A-bfa-343-25-343 (Bacteroides fragilis) (protein)
chain: KDEIQIVDQDTSWQMDNKYIEEDIREQLGIDPFTDLVYLGYYGNPYTQLEAINDLVNTTLVGKNELSFKVKVTKPYKEDIKVNLMKEDKLVTDFPEMAEGIPLFPSENCTFEGGVLKAGELETTVKLTLKDVEKLNNLSGYVMAIKLTMEGSHEHLAIARTRSSYFVKLNLSIRLDNIDSSNKKIEGKGFNKEISFKSDIRPDKLGSLNDGNFTANNWYTSNANNYLTIILPEKQSLKGFRLDTNTSPSGSYMLKSCRVMVETPDGNWVNHGVFDRKSMDGIAYISFKKPVECTKVRFENMMAFNGRFSVDVNEVTAFR
glycan array binding signal (z-score) [1]: -0.69
glycan array binding signal (z-score) [2]: -0.309
glycan array binding signal (z-score) [3]: 0.254
glycan array binding signal (z-score) [4]: -0.738
glycan array binding signal (z-score) [5]: 2.29
glycan array binding signal (z-score) [6]: 1.46
glycan array binding signal (z-score) [7]: 20.2
glycan array binding signal (z-score) [8]: -0.044
glycan array binding signal (z-score) [9]: 1.91
glycan array binding signal (z-score) [10]: -0.504
glycan array binding signal (z-score) [11]: -0.051
glycan array binding signal (z-score) [12]: -0.016
glycan array binding signal (z-score) [13]: -0.716
glycan array binding signal (z-score) [14]: -0.11
glycan array binding signal (z-score) [15]: -0.04
glycan array binding signal (z-score) [16]: 0.107
glycan array binding signal (z-score) [17]: 0.144
glycan array binding signal (z-score) [18]: -0.065
glycan array binding signal (z-score) [19]: 1.7
glycan array binding signal (z-score) [20]: 1.38
glycan array binding signal (z-score) [21]: 1.68
glycan array binding signal (z-score) [22]: 0.197
glycan array binding signal (z-score) [23]: -0.523
glycan array binding signal (z-score) [24]: -0.365
glycan array binding signal (z-score) [25]: 1.43
glycan array binding signal (z-score) [26]: -0.125
glycan array binding signal (z-score) [27]: 1.75
glycan array binding signal (z-score) [28]: -0.39
glycan array binding signal (z-score) [29]: -0.604
glycan array binding signal (z-score) [30]: 0.059
glycan array binding signal (z-score) [31]: 1.64
glycan array binding signal (z-score) [32]: -0.409
glycan array binding signal (z-score) [33]: 0.601
glycan array binding signal (z-score) [34]: -0.194
glycan array binding signal (z-score) [35]: -0.656
glycan array binding signal (z-score) [36]: -0.554
glycan array binding signal (z-score) [37]: -0.701
glycan array binding signal (z-score) [38]: 0.988
glycan array binding signal (z-score) [39]: -0.129
glycan array binding signal (z-score) [40]: 0.205
glycan array binding signal (z-score) [41]: 0.08
glycan array binding signal (z-score) [42]: -0.152
glycan array binding signal (z-score) [43]: 0.34
glycan array binding signal (z-score) [44]: -0.414
glycan array binding signal (z-score) [45]: 3.25
glycan array binding signal (z-score) [46]: -0.681
glycan array binding signal (z-score) [47]: 0.878
glycan array binding signal (z-score) [48]: -0.113
glycan array binding signal (z-score) [49]: 0.527
